“And” between values parts separate entries of the source, which are not always exact repeats. Equal entries are not always repeated. Records with an inconclusive call do not appear. Entries that show only a call come without a potency. A structure can be active in one record and inactive in another. The source made the active and inactive calls. Calls follow the shape of the dose curve; as a rule, active = well fitted curve in the direction sought with a large enough effect in the repeat runs; inconclusive = weak or mixed curves; inactive = no such curve, though single readings can be large; an effect the other way counts as inactive or inconclusive.
test system: not listed separately; experiment: qHTS assay to identify small molecule antagonists of the retinoid-related orphan receptor gamma (ROR-gamma) signaling pathway - cell viability counter screen (AID 1159520); settings: Tet-on RORgamma CHO cells viability, ATP luminescence, 16 h; series mostly up to 92.4 µM; activity, negative = cytotoxicity: at the top concentration
How it was run: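 Tet-on ROR gamma CHO cells (1,000/well) were plated 4 hr, given compounds in DMSO for 2 hr at 37 C, then induced with 1 uM final doxycycline for 16 hr. Viability was read as ATP by CellTiter-Glo luminescence after 30 min.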
Also: nearly all actives have a fitted effect of over 50% in size.
Potency is read from the fitted curve at half-maximal effect.

Row | Structure (SMILES) | Potency | activity, negative = cytotoxicity
1 | c1ccc(N=Nc2ccccc2)cc1 | inactive | 
2 | O=P(O)(O)CCCl | inactive | 
3 | CCCCCCOC(=O)c1ccccc1C(=O)OCCCCCC | inactive | 
4 | CCCCCCCCCCCOC(=O)c1ccccc1C(=O)OCCCCCCCCCCC | inactive | 
5 | Nc1cccnc1 | inactive | 
6 | CCN(CC)N=O | inactive | 
7 | C=CCc1ccc(OC)cc1 | inactive | 
8 | Oc1ccc(-c2ccccc2)cc1 | inactive | 
9 | COP(=S)(OC)Oc1ccc([N+](=O)[O-])cc1 | inactive | 
10 | CCCCN(CCCC)N=O | inactive | 
11 | Brc1ccc(Oc2cc(Br)c(Br)cc2Br)c(Br)c1 | inactive | 
12 | N[C@@H](Cc1ccc(N(CCCl)CCCl)cc1)C(=O)O | 16.8 µM (active) | 
13 | CC1(C)C(C=C(Cl)Cl)C1C(=O)OC(C#N)c1cccc(Oc2ccccc2)c1 (configuration not stated) | inactive | 
14 | Nc1ccc(Cl)cc1N | inactive | 
15 | NCc1cccnc1 | inactive | 
16 | Oc1cc(Cl)c(Cl)cc1Cl | inactive | 
17 | CCOc1cc(C=O)ccc1O | inactive | 
18 | C#CCOS(=O)OC1CCCCC1Oc1ccc(C(C)(C)C)cc1 (configuration not stated) | 30.7 µM (active) and 54.5 µM (active) | 
19 | NNC(N)=S | inactive | 

Row | Structure (SMILES) | Potency | activity, negative = cytotoxicity
20 | O=C(O)CC[N+](=O)[O-] | inactive | 
21 | Cc1ccc(OP(=O)(Oc2ccc(C)cc2)Oc2ccc(C)cc2)cc1 | inactive | 
22 | CCC(C)c1cc([N+](=O)[O-])cc([N+](=O)[O-])c1O (configuration not stated) |  | 2.55% (inactive)
23 | CC(C)c1ccc(CO)cc1 | inactive | 
24 | c1nc[nH]n1 | inactive | 
25 | Cc1cc(Cl)ccc1OCCCC(=O)O | inactive | 
26 | CCCCCCCCOC(=O)c1ccccc1C(=O)OCCCCCCCC | inactive | 
27 | CN(C)c1ccc(C(=O)c2ccc(N(C)C)cc2)cc1 | inactive | 
28 | NNC(=S)NN | inactive | 
29 | CC(O)CCO (configuration not stated) | inactive | 
30 | CCCCNC(=O)n1c(NC(=O)OC)nc2ccccc21 | inactive | 
31 | C=CCN(CC=C)C(=O)C(Cl)Cl | inactive | 
32 | COc1ccc(C=O)cc1 | inactive | 
33 | Nn1cnnc1 | inactive | 
34 | O=C(CCl)c1ccccc1 | inactive and 61.1 µM (active) | 
35 | C=CCc1ccc2c(c1)OCO2 | inactive | 
36 | CCC(C)(c1ccc(O)cc1)c1ccc(O)cc1 | inactive | 
37 | Cc1cc(C)cc(C)c1 | inactive | 
38 | N#CCCCl | inactive | 

target: Nuclear receptor ROR-gamma (Homo sapiens) (UniProt P51449); experiment: qHTS assay to identify small molecule antagonists of the retinoid-related orphan receptor gamma (ROR-gamma) signaling pathway (AID 1159521;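 as to activity change, negative = inhibition: CHO cells with doxycycline inducible ROR-gamma driving an RORE luciferase reporter; top concentration of the series differs between compounds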); settings: Tet-on RORgamma CHO cells, RORE-luciferase, 16 h; series mostly up to 92.4 µM; activity change, negative = inhibition: at the top concentration
How it was run: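 Inducible-expression reporter assay: doxycycline (1 uM final) switched on RORγ in CHO cells bearing a ROR response element-luciferase construct, with test compounds present from 2 h beforehand. Decreased luminescence after 16 h defined antagonist activity.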

Row | Structure (SMILES) | Potency | activity change, negative = inhibition
39 | c1ccc(N=Nc2ccccc2)cc1 | inactive | 
40 | O=P(O)(O)CCCl | inactive | 
41 | CCCCCCOC(=O)c1ccccc1C(=O)OCCCCCC | inactive | 
42 | CCCCCCCCCCCOC(=O)c1ccccc1C(=O)OCCCCCCCCCCC | inactive | 
43 | Nc1cccnc1 | inactive | 
44 | CCN(CC)N=O | inactive | 
45 | C=CCc1ccc(OC)cc1 | inactive | 
46 | Oc1ccc(-c2ccccc2)cc1 | inactive | 
47 | COP(=S)(OC)Oc1ccc([N+](=O)[O-])cc1 | inactive | 
48 | CCCCN(CCCC)N=O | inactive | 
49 | Brc1ccc(Oc2cc(Br)c(Br)cc2Br)c(Br)c1 | inactive | 
50 | N[C@@H](Cc1ccc(N(CCCl)CCCl)cc1)C(=O)O | 11.7 µM (active) and 13.3 µM (active) | 
51 | CC1(C)C(C=C(Cl)Cl)C1C(=O)OC(C#N)c1cccc(Oc2ccccc2)c1 (configuration not stated) |  | 28.7% [at 42.5 µM] (inactive)
52 | Nc1ccc(Cl)cc1N | inactive | 
53 | NCc1cccnc1 | inactive | 
54 | Oc1cc(Cl)c(Cl)cc1Cl | 48.2 µM (active) | 
55 | CCOc1cc(C=O)ccc1O | inactive | 
56 | C#CCOS(=O)OC1CCCCC1Oc1ccc(C(C)(C)C)cc1 (configuration not stated) | 1.94 µM (active) and 3.86 µM (active) | 
57 | NNC(N)=S | inactive | 

Reference: PubChem BioAssay (Tox21)
